14-3-3 PPI: 14-3-3 gamma protein interaction modulation; P61981; FP, 14-3-3gamma / TMR-pS259-Raf peptide binding; inhibition, % at 40 µM; hit rate 0.19% among 160,000; AID 422; in the data active = inhibition above about 30%
Target sequence (P61981 whole entry, looked up): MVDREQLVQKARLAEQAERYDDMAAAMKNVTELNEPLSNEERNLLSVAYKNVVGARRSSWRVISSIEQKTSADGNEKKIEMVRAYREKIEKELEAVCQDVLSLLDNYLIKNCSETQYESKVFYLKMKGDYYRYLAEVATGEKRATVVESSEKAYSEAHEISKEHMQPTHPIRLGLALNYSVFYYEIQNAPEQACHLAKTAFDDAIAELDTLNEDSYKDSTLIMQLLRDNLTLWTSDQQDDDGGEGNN
Hits are given with their value; – = inactive; + = active, no number; ! = not active in a repeat. The sample as a whole holds a higher share of hits than the screen did.

SMILES | 14-3-3 PPI
COc1ccccc1N=Cc1c(O)c(C(=O)Nc2ccccc2)cc2ccccc12 | –
Cc1ccc(C)c(Nc2ccc3nonc3c2[N+](=O)[O-])c1 | –
CN1C(=O)c2cccc3c(N4CCOCC4)ccc(c23)C1=O | –
CCc1nc(C)ccc1OCC(=O)NCCCN(C)C | –
CC(=O)N1CCc2cc(S(=O)(=O)NC(C(=O)Nc3ccc4c(c3)OCO4)C(C)C)ccc21 (stereo unspecified) | –
O=C1C2C3C=CC(C2C(=O)N1c1ccc(O)cc1)C1C2C(=O)N(c4ccc(O)cc4)C(=O)C2C31 (stereo unspecified) | 64
Cc1ccc(N=C2C(=O)Nc3ccccc32)cc1 | –
Cc1nc2cc(C(=O)O)ccc2n1-c1ccccc1 | –
CCS(=O)(=O)Nc1ccc(C2=NN(S(=O)(=O)CC)C(c3ccccc3F)C2)cc1 (stereo unspecified) | –
CCc1cccc(NC(=O)c2cc3cc4ccc(OC)cc4nc3o2)c1 | –
CCOc1ccc(S(=O)(=O)N=C2C=C(Nc3ccc(OC)cc3)C(=O)c3ccccc32)cc1 | –
CC(=O)OCCNc1ccc2noc3c2c1C(=O)c1ccccc1-3 | +
Cc1cccn2c(=O)c3cc(C(=O)N4CCN(c5ccccc5Cl)CC4)sc3nc12 | –
Cc1ccc2nc(N3CCC(C(=O)NCCC4=CCCCC4)CC3)[nH]c2c1 | –
COc1ccc(C2CC(=O)C3=C(C2)NC(C)=C(C(=O)OCCOc2ccccc2)C3c2ccc(Br)cc2)cc1 (stereo unspecified) | –
COc1ccc(NC(=O)C2(C)CC3c4ccccc4C2c2ccccc23)cc1 (stereo unspecified) | 55
CC1CC(=O)C(CC(=O)O)C1C[N+](=O)[O-] (stereo unspecified) | 30.3
CC12COc3ccccc3C1c1sc(=O)[nH]c1SC2 (stereo unspecified) | 107.5
C=CCSc1nnc2c(n1)OC(c1ccc(OC)c(OC)c1)Nc1ccccc1-2 (stereo unspecified) | –
OC(COc1ccc(F)cc1)Cn1c(C(F)(F)F)nc2ccccc21 (stereo unspecified) | –
CCN(CC)CCn1c(C)nc2cc3ccccc3cc2c1=O | –
O=C1c2ccccc2C(=O)c2c(Br)cccc21 | –
O=C(O)c1ccc(NC2=C(N3CCOCC3)C(=O)c3ccccc3C2=O)cc1 | 56
CCSc1nnc2c(n1)OC(c1cc3c(cc1Cl)OCO3)Nc1ccccc1-2 (stereo unspecified) | –
N#Cc1cc(-c2ccccc2C(F)(F)F)no1 | –
SMILES | 14-3-3 PPI
O=c1c2sccc2nc(SCc2cc(=O)n3ccccc3n2)n1Cc1ccccc1 | –
O=C(COc1ccc2c(c1)C(=O)CC1(CCCCC1)O2)NCc1ccccc1 | –
CCn1cc(C(=O)NCc2ccccn2)c(=O)c2cc(S(=O)(=O)N3CCCCC3)ccc21 | 119
COc1ccc(OC)c(NC(=O)CCN2CCCCC2)c1 | –
Cc1ccc(CSc2nnc3c(n2)OC(c2cccc(C)n2)Nc2ccccc2-3)cc1 (stereo unspecified) | 32
O=C(O)CCCCN1C(=O)c2ccccc2C1=O | –
Cn1c(=O)c(N2CCOCC2)c2c3c(cccc31)C(=O)c1ccccc1-2 | 50
O=C(NCCO)c1c(O)c2cccc3c2n(c1=O)CCC3 | –
COc1ccc(Nc2cc(C)nc3c(C)cccc23)cc1 | –
CSc1ccccc1N=Cc1nc(-c2ccccc2)oc1O | –
CCOc1ccccc1-n1cnc2cc(C(=O)O)ccc21 | 57.2
N#Cc1ccc(NC(=O)c2noc3c2CCCCC3)cc1 | –
CC(=O)Oc1ccc2c(C)c(Cl)c(=O)oc2c1 | –
COc1ccc2cc3cc(C(=O)Nc4ccc(C)cc4Cl)sc3nc2c1 | –
O=C(Nc1ccccc1F)c1ccccc1Cl | –
CCC1=NNc2cccc3c(OC)ccc1c23 | 142
CC(=O)Oc1ccccc1N1C(=O)c2ccccc2C1=O | –
COc1ccc(OC)c(S(=O)(=O)Nc2cc(C(=O)N3CCCC3)ccc2N2CC3CC(C2)c2cccc(=O)n2C3)c1 (stereo unspecified) | –
O=c1oc2ccccc2cc1C1=NN(c2ccccc2)C(c2ccccc2)C1 (stereo unspecified) | 53.9
COc1ccc2oc(=O)c(C(=O)NCc3ccccc3)cc2c1 | –
CC(=O)Oc1ccc(C2Nc3ccccc3S(=O)(=O)N2Cc2ccccc2)cc1 (stereo unspecified) | –
COc1ccc(OC)c(-n2cnc3cc(C(=O)O)ccc32)c1 | –
COc1ccc(-c2n[nH]c3c2C(c2ccc(OC)cc2)N(c2ccc(Br)cc2)C3=O)cc1 (stereo unspecified) | –
O=C1CC(c2cccs2)CC2=C1C(c1ccccc1I)Nc1ccccc1N2 (stereo unspecified) | –
CN1CCN(C(=O)c2ccc3c(c2)NC(=O)C(N2CCOCC2)S3)CC1 (stereo unspecified) | –
SMILES | 14-3-3 PPI
CSc1nnc2c(n1)OC(c1ccc(OCC(=O)O)cc1)Nc1ccccc1-2 (stereo unspecified) | –
COc1cc2c(cc1OC)C(C(=O)N1CCN(c3ccccc3)CC1)C(c1ccc(SC)cc1)N(C)C2=O (stereo unspecified) | –
CCCSc1nnc2c(n1)OC(c1ccc(Cl)cc1)Nc1ccccc1-2 (stereo unspecified) | –
COCCNC(=O)c1c[nH]c2ccc(S(=O)(=O)N(C)c3ccc(F)cc3)cc2c1=O | –
COCCCNC(=O)c1ccc2c(c1)N(Cc1cccc(F)c1)C(=O)c1ccccc1S2 | –
COc1ccc(S(=O)(=O)N=C2C=C(Nc3ccc(O)cc3)C(=O)c3ccccc32)cc1 | –
CCN(CC)c1ccc2cc(C(=O)Nc3ccccn3)c(=O)oc2c1 | –
CN(c1ccc(F)cc1)S(=O)(=O)c1ccc2[nH]cc(C(=O)NCc3ccccn3)c(=O)c2c1 | +
CC1CC(C)(C)NC(=S)N1CCCC(=O)NC(c1ccccc1)c1ccccc1 (stereo unspecified) | –
CCC(=O)N1CCc2cc(S(=O)(=O)N3CCCCC3c3cccnc3)ccc21 (stereo unspecified) | –
CCN(CC)C(=O)Cn1cnc2sc(C(=O)NC(C)c3ccccc3)c(C)c2c1=O (stereo unspecified) | –
CCOC(=O)c1ccc(NC(=O)CN2CCCCC2)cc1 | 31
COc1ccc(Cl)cc1N(CC(=O)Nc1ccc(C(C)C)cc1)S(=O)(=O)c1ccc(C)cc1 | –
CCOC(=O)c1ccc(N2C(=O)c3cccc4c(Cl)ccc(c34)C2=O)cc1 | –
CCN(CC)c1ccc(CNc2ccc(Br)cn2)cc1 | –
COc1ccc(N=Cc2cc(Cc3ccccc3Cl)cc([N+](=O)[O-])c2O)cc1OC | 79.0
O=C1c2cccc3c(O)ccc(c23)C(=O)N1c1ccc(Cl)cc1 | 95.5
O=C(O)CCCCCN1C(=O)c2cccc3c(N4CCCCC4)ccc(c23)C1=O | –
CC(C)Cn1c(C=Cc2ccc(Cl)cc2)nc2ccccc21 | –
CC(=O)N1CCc2cc(Br)cc(S(=O)(=O)CCC(=O)N3CCCc4ccccc43)c21 | –
Cc1ccc(C)c(Nc2c([N+](=O)[O-])ccc3nonc23)c1 | –
CCCCCOC(=O)C1=C(C)Nc2nnnn2C1c1ccc(OC)cc1OC (stereo unspecified) | –
O=C1c2ccccc2-c2onc3ccc(NCCCn4ccnc4)c1c23 | –
CCN1C(=O)c2cccc3c(S(=O)(=O)Nc4ccccc4C(F)(F)F)ccc1c23 | –
CCOc1ccccc1-n1cnc2cc(C(=O)NCc3ccco3)ccc21 | –
CCc1nc(C)ccc1OCC(=O)O | 74.1!
COc1ccc(-n2c(SCC(=O)Nc3cccc(Cl)c3)nc3c([nH]c4ccccc43)c2=O)cc1 | –
CCSc1ncnc2sc3c(c12)CCC(C)C3 (stereo unspecified) | –
COc1ccc(C(=O)Nc2ncnc3sc4c(c23)CCCC4)cc1OC | –

From PubChem
